According to PubChem BioAssay AID504652 (National Center for Advancing Translational Sciences (NCATS), 2011):
About 11,000 (3.1%) of roughly 360,000 compounds were called active. Only a selection was taken, and actives are over-represented in it overall. Unmarked numbers belong to inactive results. No stated cut-off is given here; in the data, active means activity change below about -30%; inactive means the rest.

target: D(1A) dopamine receptor (Homo sapiens) (UniProt P21728); experiment: Antagonist of Human D 1 Dopamine Receptor: qHTS; details: HEK293 TREx D1 cells, calcium flux, dopamine EC80; at 10 µM; stronger effect = lower value
From the text: Dopamine receptors (DARs) are involved in the etiology and/or therapy of a number of neuropsychiatric and endocrine disorders. For instance, all receptor-based antiparkinsonian drugs work via stimulating the […] DAR subtype whereas all FDA-approved antipsychotic agents are antagonists of this receptor. […] There are three different types of allosteric modulators that we are seeking, two of which will stimulate or augment receptor signaling, allosteric agonists and potentiators, while the third, allosteric antagonists, will attenuate receptor signaling. The present primary screening assay measures compound antagonism after an EC80 addition of dopamine by tracking calcium flux in a […], inducible Hek293 Trex D1 cell line. NIH Chemical Genomics Center [NCGC] NIH Molecular Libraries Probe Centers Network [MLPCN] MLPCN Grant: NS064831-01 Assay Submitter (PI): David Sibley
Freshly passaged cells are plated in 1536 well black, clear bottom plates at a density of 4000 cells/well in 3 ul of complete media containing 1x tetracycline inducer. After an overnight incubation at 30 C in 5% CO2, cells are loaded with 2 ul of the no wash Calcium Assay Kit (ABD Bioquest) and incubated at room temperature for 30 to 90 minutes. Agonist read: A 10 cycle (1 second/cycle) baseline measurement is taken and then the FDSS online 1536 pintool delivers 23 nl of compound library (as well as dopamine controls) to the plate. The plate is measured for kinetically at 1 cycle/sec for 180 seconds. Following the 180 second read, 1 ul of an EC80 (negative modulation assay) is delivered by an onboard pipette head. Measurements are taken kinetically for an additional 180 seconds.
On the % scale 0 is the no-effect control and ±100 the full control effect.

Sequence of D(1A) dopamine receptor (Homo sapiens) (P21728 whole entry, looked up): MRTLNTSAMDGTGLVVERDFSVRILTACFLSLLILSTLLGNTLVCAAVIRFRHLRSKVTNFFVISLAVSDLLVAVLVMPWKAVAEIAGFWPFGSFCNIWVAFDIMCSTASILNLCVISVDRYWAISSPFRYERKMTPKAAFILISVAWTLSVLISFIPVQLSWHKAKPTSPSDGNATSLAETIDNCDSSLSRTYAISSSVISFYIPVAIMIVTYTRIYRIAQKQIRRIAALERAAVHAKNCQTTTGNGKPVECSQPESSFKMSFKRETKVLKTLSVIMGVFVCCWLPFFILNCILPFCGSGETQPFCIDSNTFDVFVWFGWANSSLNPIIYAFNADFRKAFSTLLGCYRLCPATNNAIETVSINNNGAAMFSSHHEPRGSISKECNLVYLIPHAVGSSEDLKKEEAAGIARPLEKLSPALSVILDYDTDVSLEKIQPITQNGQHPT

SMILES	activity change, negative = inhibition
CCC(C)NC(=O)c1ccc(N2CCC3(CC2)OCCO3)c([N+](=O)[O-])c1 (configuration not stated)	-7.67%
CCOC(=O)c1cc(-c2ccc(OC)c(S(=O)(=O)Nc3ccc(OC)cc3OC)c2)on1	-13.6%
Cc1cccc(OCCSc2nc3ccc(NC(=O)COc4ccccc4C)cc3s2)c1	5.79%
O=C(C1CC1)N1CCc2cc(Br)cc(S(=O)(=O)N3CCN(c4ccccc4F)CC3)c21	-2.36%
Cc1ccc(C)c(N2CCN(S(=O)(=O)c3ccc4c(c3)C(C(C)C)C(=O)N4)CC2)c1 (configuration not stated)	-23.5%
CCOc1ccc(NC(=O)c2cnn(-c3ccccc3)c2-n2cccc2)cc1	-0.471%
CCC(=O)N1CCc2cc(S(=O)(=O)NC(C(=O)NCCc3ccc(C)cc3)C(C)C)ccc21 (configuration not stated)	14.4%
CCc1ccc(NC(=O)CC2C(=O)NCCN2C(=S)Nc2ccccc2)cc1 (configuration not stated)	-31.7% (active)
O=C(NCC(c1ccco1)S(=O)(=O)c1cccs1)c1ccc(F)cc1 (configuration not stated)	-7.39%
OCC1(CCc2ccccc2)CCN(Cc2ccc3nsnc3c2)CC1	-86% (active)
O=C(CSc1nccc(=O)[nH]1)Nc1ccc(N2CCOCC2)c(Cl)c1	-3.03%
COc1ccc(-c2nn(CC(=O)NC3CCCC3)c3c2cnc2ccc(F)cc23)cc1	-17.2%
c1ccc2cc(OCCN3CCCC3)ccc2c1	12.7%
Cc1ccc(CCNC(=O)c2ccc3c(c2)N(Cc2cc(C)ccc2C)C(=O)c2ccccc2S3=O)cc1 (configuration not stated)	-1.98%
CCC(C(=O)Nc1ccc(C(C)C)cc1)c1ccccc1 (configuration not stated)	-50.8% (active)
CC1=C(c2ccc(Cl)cc2)S(=O)(=O)N=C1N1CCN(c2cc(C)ccc2C)CC1	3.21%
CCCS(=O)(=O)N1CCCC(C(=O)NCc2ccco2)C1 (configuration not stated)	6.64%
CC(C)c1ccc(NC(=O)c2cc(S(=O)(=O)N3CCc4ccccc4C3)ccc2F)cc1	3.76%
NCCCC[C@@H]1NC(=O)[C@H](CCC(=O)O)NC(=O)c2cc([N+](=O)[O-])cc(I)c2NCC[C@@H](C(N)=O)NC1=O	-2.74%
COC(=O)c1sc(-c2ccc(C(C)(C)C)cc2)cc1NC(=O)/C=C/C(=O)O	-37% (active)
CN(CC(=O)NCCc1ccccn1)S(=O)(=O)c1ccc(Cl)cc1	-32.4% (active)
CN(C)CCCn1c(SCCN2C(=O)c3ccccc3C2=O)nc2ccccc2c1=O	-51.8% (active)
CSc1cccc(NC(=O)CN2C(=O)CCc3cc(S(=O)(=O)N4CCCCC4)ccc32)c1	-0.775%

SMILES	activity change, negative = inhibition
Oc1cc2c(cc1O)CN(C(=S)NCCc1ccc(Cl)cc1)CCC2	-90.5% (active)
CNC(=O)c1sc(Nc2ccc(OCc3ccccc3)cc2)nc1C	-6.26%
COc1ccccc1C(=O)OCc1cc(=O)n2nc(-c3cccs3)sc2n1	-28%
CC(=O)Nc1cccc(OCC(=O)/C=C2\N(C)c3ccccc3C2(C)C)c1	-35.4% (active)
O=C(Cn1c(=O)n(Cc2cccs2)c(=O)c2cccnc21)Nc1ccc(F)cc1	2.03%
CNc1ccc(-c2nc(-c3ccccc3C)no2)cc1[N+](=O)[O-]	-6.85%
COc1ccc(C(=O)NC2CC2)cc1OC1CCN(Cc2ccc(SC)cc2)CC1	-63.9% (active)
S=C(Nc1ccc(Br)cc1Cl)NC1CCN(Cc2ccccc2)CC1	-18.2%
Cc1nn(C)c(Oc2ccccc2)c1CCNS(=O)(=O)c1ccc(F)cc1	-5.72%
CN(CC(=O)Nc1ccc(Cl)cc1)C(=O)c1ccc(COc2ccccc2)cc1	3.34%
CCOc1ccc(C2C(=O)N(C3CCCCC3)CC(=O)N2CCC2=CCCCC2)cc1OC (configuration not stated)	39.1%
O=C(c1ccccc1F)N1CCC(c2nc3c(nnn3Cc3cccc(F)c3)c(=O)[nH]2)CC1	0.447%
O=C(COc1ccccc1)Nc1ccc(N2CCN(C(=O)c3cccs3)CC2)cc1	-10.9%
Cc1ccc(-n2nc(C)c(C(=O)O)c2-n2cccc2)cc1	-8.13%
COc1ccc(OCC(=O)Nc2cccc(C(=O)OCc3cc(=O)n4nc(C)sc4n3)c2)cc1	-3.25%
COc1cccc(-n2ccn(CC(=O)NCc3ccc(C)cc3)c(=O)c2=O)c1	-17.3%
O=C(CNC(=O)c1ccc(Cl)c(C(F)(F)F)c1)OC(C(=O)Nc1cc(C(F)(F)F)ccc1Cl)c1ccccc1 (configuration not stated)	7.72%
Cc1cc(C)c2nc(N(CCN(C)C)C(=O)/C=C/c3cccs3)sc2c1	6.71%
O=S(=O)(Nc1cccc2cccnc12)c1cccc2cccnc12	-7.95%
O=Cc1c(Nc2ccccc2Cl)nc2ccccn2c1=O	9.2%
CCN(C(=O)c1sc2cc(OC)ccc2c1Cl)c1ccccc1	1.09%
Cc1ccc2c(=O)c(C(=O)c3cccc(Cl)c3)cn(CC(=O)NCc3ccccc3)c2n1	-33.4% (active)
COc1cccc(N2C(=O)CN(Cc3ccccc3)C2=S)c1	1.81%

SMILES	activity change, negative = inhibition
Fc1ccc(CSc2nc(NCc3ccccc3)c3ccccc3n2)cc1	21.1%
Cc1cc(C)cc(NC(=O)c2cnc3sc(N4CCCC4)nn3c2=O)c1	-28.3%
CCOC(=O)c1cn(CC)c2cc(F)c(F)cc2c1=O	-74.1% (active)
COc1ccc(OC)c(NC(=O)CSc2nc3ccccc3nc2N2CCCCC2)c1	-1.47%
COc1ccccc1/C=C/c1nc(C#N)c(NC(C)c2ccccc2)o1 (configuration not stated)	4.56%
COc1ccccc1N1CCN(C(=O)C2CCN(S(=O)(=O)c3c(C)noc3/C=C/c3ccc(C)cc3)CC2)CC1	1.37%
COc1ccccc1-c1ccnc2[nH]n(-c3ccccc3)c(=O)c12	-7.97%
CN(c1ccc(C(=O)N2CCc3ccccc3C2)cc1)S(C)(=O)=O	1.19%
CCCCOc1ccc(NC(=O)c2cc3c(n(-c4ccc(Cl)cc4)c2=O)CCCC3=O)cc1	1.15%
O=C(CCSCc1cccc(F)c1)NCc1ccccc1	-0.666%
CO/N=C/c1ccc(N2CCN(C(=O)c3cccc(Cl)c3)CC2)c([N+](=O)[O-])c1	-27.5%
COc1ccc(C2=NOC(COC(=O)c3ccc4ccccc4n3)C2)cc1 (configuration not stated)	-39.5% (active)
Cc1cccc(N2CCN(c3ccc(C(N)=O)cc3[N+](=O)[O-])CC2)c1C	9.32%
CCC(=O)N(CCc1ccccc1)Cc1cc2cc(C)ccc2[nH]c1=O	13.5%
O=C(CCN1C(=O)c2ccccc2C1=O)NNC(=O)c1ccc(Cl)cc1Cl	-4.44%
N#Cc1ccc(C(c2nnnn2CCc2ccccc2)N2CCCCCC2)cc1 (configuration not stated)	10.7%
CC(NC(=S)Nc1ccccc1)C1COc2ccccc2O1 (configuration not stated)	-14.2%
Cc1ccc(CSc2nc3cccnc3n2Cc2ccc(C(=O)NC3CC3)cc2)cc1	-0.852%
C=CCSc1nsc(NC(=O)Nc2cccc(C(C)=O)c2)n1	-31.6% (active)
Cc1ccc(NC(=O)C(C)OC(=O)Cc2c[nH]c3ccccc23)cc1S(=O)(=O)N1CCOCC1 (configuration not stated)	-47.8% (active)
O=C(NCc1ccco1)/C(=C/c1cccc([N+](=O)[O-])c1)NC(=O)c1ccco1	-9.94%
COc1ccc(F)cc1S(=O)(=O)N1CCCCC1	1.35%
COc1cc(NC(=O)CCn2nc(C)cc2C)cc(OC)c1OC	34.5%

SMILES	activity change, negative = inhibition
CCOC(=O)c1cc2c(=O)n3ccccc3nc2n(Cc2ccco2)c1=NC(=O)c1ccc(F)cc1	-29.5%
CN(C)c1cc(-c2ccc(F)cc2)oc(=O)c1Cl	-37.9% (active)
O=C(Nc1cc(C(F)(F)F)ccc1Cl)c1ccc2c(c1)CCN2S(=O)(=O)c1ccccc1	3.06%
COc1ccc(CNC(=O)c2cc3c(-c4ccccc4F)nn(C)c3s2)c(OC)c1	8.78%
COc1cccc(NC(=O)CSc2cc(=O)n(C)c3ccc(Cl)cc23)c1	-17.9%
O=C(Nc1ccc(S(=O)(=O)N2CCCCC2)cc1)C1CCN(C(=O)c2ccc(F)cc2)CC1	-10.9%
CC(=O)Nc1c2c(nn1-c1ccc(C)cc1C)CS(=O)C2 (configuration not stated)	-34.5% (active)
Brc1cc(/C=N/n2cnnc2)oc1Br	-2.4%
O=S1(=O)CCN2C(=N1)SC1=C2CCN(Cc2ccccc2)C1	2.33%
COc1ccc(N2CCN(C(=O)c3ccc(N4CCCCS4(=O)=O)cc3)CC2)cc1	-28.7%
CCOc1ccc(C2C(C(=O)Nc3ccc(Cl)cc3)=C(C)Nc3nc(C(F)(F)F)nn32)cc1 (configuration not stated)	10.7%
Cc1ccc2nc(COc3ccc(N(C)S(=O)(=O)c4ccccc4)cc3)cc(=O)n2c1	-32.1% (active)
Cc1cc(NC(=O)Nc2ccc(Cl)cc2)n(-c2ccccc2)n1	-15.2%
O=C(Nc1nnc(S(=O)(=O)N2CCCc3ccccc32)s1)c1cccc(F)c1	-7.22%
CCCC12CN3CC(CCC)(CN(C1)C3c1c[nH]c3ccc(OC)cc13)C2=O (configuration not stated)	-7%
CCn1cc(/C=C(\NC(=O)c2cc(OC)c(OC)c(OC)c2)C(=O)N2CCN(C)CC2)c2ccccc21	3.95%
O=C(c1cc(-c2ccc(Cl)cc2)on1)N1CCN(c2ccccc2)CC1	8.05%
Cc1ccc(NC(=O)c2ccc(CN3CC(=O)N4CCCCC4C3=O)cc2)c(Cl)c1 (configuration not stated)	1.45%
CC(=O)N1CCCc2cc(S(=O)(=O)CCC(=O)N3CCN(c4ccccc4)CC3)ccc21	-0.97%
C#CCOCCOCCOCCNc1nc(N2CCN(C(=O)[C@H](CCC(=O)O)n3cc(C(N)CO)nn3)CC2)nc(N2CCN(C(=O)[C@H](Cc3ccc(O)cc3)n3cc(C(N)[C@H](C)CC)nn3)CC2)n1 (some centres not stated)	-34.5% (active)
COc1cc2[nH]c(=O)n(Cc3ccc(C(=O)NCc4ccc(C)cc4)cc3)c(=O)c2cc1OC	1.6%
COc1ccc(C)cc1NC(=O)COCc1cc(-c2cccs2)on1	15%
Cn1nnnc1SCCCNCc1ccc(Cl)cc1	-11.8%
